# Measurements published in publication PMC7862700, “An all-to-all approach to the identification of sequence-specific readers for epigenetic DNA modifications on cytosine”.
# Legend:
# Assay in all cases: DAPPL (digital affinity profiling via proximity ligation, sequencing); 10 mM Tris-HCl pH 7.5, 50 mM NaCl, 1 mM DTT, 4% glycerol, room temperature, 30 min; GST-TFs on glutathione beads, 16-mer random dsDNA library, 0.1% formaldehyde crosslink after washing; high values mean tight binding
# Conditions in all cases: protein: recombinant; tags: N-terminal GST; dsDNA, one strand shown
# FLI1 = target: T1, FLI1 (Homo sapiens, UniProt Q01543 1-452)
# T1 sequence: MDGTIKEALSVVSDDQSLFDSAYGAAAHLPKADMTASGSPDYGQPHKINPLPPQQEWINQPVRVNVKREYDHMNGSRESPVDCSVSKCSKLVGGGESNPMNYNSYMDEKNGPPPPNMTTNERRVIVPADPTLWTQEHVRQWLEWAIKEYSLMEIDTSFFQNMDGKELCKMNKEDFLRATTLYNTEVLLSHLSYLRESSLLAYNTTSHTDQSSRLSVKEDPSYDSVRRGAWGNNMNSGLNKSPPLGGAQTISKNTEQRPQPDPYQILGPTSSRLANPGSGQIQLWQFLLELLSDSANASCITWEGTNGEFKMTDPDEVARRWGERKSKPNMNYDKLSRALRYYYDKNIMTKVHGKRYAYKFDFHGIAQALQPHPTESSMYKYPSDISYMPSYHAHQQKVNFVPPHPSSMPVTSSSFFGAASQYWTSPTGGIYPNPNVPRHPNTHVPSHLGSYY
# How it was run: (§1)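 Human transcription factors fused to GST were expressed in yeast, captured on glutathione beads, given DNA barcodes and pooled with a GST-only negative control. Pools were incubated with 200 nmole of a 16-mer random double-stranded DNA library in Tris/NaCl/DTT/glycerol buffer at room temperature for 30 min. They were then washed, crosslinked with 0.1% formaldehyde, proximity-ligated (BsaI/T4 ligase, 1 h, 37 °C), PCR-amplified and sequenced on an Illumina NextSeq500. Binding signal is each 6-mer's read frequency for a factor divided by its frequency for the GST control.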
# ELK1 = target: T2, ELK1 (Homo sapiens, UniProt P19419 1-428)
# T2 sequence: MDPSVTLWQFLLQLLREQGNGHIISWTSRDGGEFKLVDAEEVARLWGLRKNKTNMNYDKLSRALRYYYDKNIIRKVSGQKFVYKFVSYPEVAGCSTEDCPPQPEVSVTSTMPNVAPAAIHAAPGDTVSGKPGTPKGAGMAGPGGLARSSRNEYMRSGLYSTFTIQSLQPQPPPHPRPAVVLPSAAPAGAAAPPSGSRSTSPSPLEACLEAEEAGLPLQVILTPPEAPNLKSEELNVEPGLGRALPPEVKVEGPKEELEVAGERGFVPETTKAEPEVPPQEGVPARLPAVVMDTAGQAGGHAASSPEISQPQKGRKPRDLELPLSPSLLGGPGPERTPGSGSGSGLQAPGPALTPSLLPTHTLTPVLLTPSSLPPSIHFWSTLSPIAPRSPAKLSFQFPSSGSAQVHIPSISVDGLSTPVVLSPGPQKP
# How it was run: as §1
# GABPA = target: T3, GABPA (Homo sapiens, UniProt Q06546 1-454)
# T3 sequence: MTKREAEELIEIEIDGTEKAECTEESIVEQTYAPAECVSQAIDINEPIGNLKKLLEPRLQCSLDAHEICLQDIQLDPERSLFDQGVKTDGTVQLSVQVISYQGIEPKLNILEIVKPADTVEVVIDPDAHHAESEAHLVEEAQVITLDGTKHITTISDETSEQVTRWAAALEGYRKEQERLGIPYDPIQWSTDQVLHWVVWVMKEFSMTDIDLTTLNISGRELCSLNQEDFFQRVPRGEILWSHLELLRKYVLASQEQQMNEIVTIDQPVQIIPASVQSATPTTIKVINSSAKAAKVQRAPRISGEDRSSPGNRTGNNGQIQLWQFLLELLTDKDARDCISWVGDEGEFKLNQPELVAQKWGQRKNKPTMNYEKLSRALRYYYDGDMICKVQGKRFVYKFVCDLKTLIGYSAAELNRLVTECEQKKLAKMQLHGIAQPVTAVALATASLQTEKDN
# How it was run: as §1
# ERG = target: T4, ERG (Homo sapiens, UniProt P11308 1-479)
# T4 sequence: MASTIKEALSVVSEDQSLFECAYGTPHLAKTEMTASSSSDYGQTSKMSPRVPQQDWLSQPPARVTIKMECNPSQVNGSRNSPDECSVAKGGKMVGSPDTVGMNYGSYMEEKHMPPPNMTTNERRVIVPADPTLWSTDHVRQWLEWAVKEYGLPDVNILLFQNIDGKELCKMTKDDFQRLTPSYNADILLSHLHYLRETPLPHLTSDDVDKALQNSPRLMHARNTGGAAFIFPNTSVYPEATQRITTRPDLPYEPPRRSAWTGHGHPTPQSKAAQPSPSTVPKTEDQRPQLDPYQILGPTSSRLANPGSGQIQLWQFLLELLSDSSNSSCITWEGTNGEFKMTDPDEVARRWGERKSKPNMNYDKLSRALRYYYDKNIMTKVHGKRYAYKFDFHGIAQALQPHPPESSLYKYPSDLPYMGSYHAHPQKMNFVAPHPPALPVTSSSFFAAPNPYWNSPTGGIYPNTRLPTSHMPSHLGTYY
# How it was run: as §1
# ELF1 = ELF1 (Homo sapiens, UniProt P32519 1-619)
# Chain of ELF1 (P32519 whole entry): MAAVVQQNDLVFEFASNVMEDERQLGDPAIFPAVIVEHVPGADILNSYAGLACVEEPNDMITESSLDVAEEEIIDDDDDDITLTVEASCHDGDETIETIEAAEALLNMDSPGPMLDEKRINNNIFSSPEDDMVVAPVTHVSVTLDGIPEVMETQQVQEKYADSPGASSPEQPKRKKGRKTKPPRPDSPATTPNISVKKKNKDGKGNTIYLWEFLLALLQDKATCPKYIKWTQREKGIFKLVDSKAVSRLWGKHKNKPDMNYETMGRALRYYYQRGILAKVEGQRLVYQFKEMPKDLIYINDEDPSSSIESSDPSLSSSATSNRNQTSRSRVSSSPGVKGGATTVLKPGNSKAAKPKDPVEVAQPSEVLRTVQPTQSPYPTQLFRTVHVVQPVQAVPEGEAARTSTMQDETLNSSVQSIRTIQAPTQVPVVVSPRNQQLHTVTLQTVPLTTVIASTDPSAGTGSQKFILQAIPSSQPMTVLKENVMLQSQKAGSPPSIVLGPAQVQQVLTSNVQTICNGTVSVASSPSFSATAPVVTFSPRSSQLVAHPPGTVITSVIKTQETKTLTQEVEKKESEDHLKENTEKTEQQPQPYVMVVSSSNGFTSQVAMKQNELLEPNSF
# How it was run: as §1
# EHF = target: T5, EHF (Homo sapiens, UniProt Q9NZC4 1-300)
# T5 sequence: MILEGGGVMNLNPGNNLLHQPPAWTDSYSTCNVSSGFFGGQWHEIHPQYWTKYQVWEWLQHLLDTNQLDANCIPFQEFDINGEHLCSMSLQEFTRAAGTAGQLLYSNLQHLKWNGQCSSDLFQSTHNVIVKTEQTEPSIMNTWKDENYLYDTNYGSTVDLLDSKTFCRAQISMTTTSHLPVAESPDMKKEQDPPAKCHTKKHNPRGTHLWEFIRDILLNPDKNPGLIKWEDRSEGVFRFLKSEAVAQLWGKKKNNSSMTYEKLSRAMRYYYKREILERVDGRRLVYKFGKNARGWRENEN
# How it was run: as §1
# SPI1 = SPI1 (Homo sapiens, UniProt P17947 1-270)
# How it was run: as §1
# SPIB = SPIB (Homo sapiens, UniProt Q01892 1-262)
# Chain of SPIB (Q01892 whole entry): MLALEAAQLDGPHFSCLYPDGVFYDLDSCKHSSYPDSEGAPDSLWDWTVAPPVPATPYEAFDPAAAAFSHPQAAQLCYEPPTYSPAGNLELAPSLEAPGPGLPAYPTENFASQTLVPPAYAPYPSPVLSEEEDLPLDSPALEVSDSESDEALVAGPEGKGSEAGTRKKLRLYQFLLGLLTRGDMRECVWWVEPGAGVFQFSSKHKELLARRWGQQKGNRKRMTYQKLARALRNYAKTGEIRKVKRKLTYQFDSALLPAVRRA
# How it was run: as §1
# ELK3 = target: T6, ELK3 (Homo sapiens, UniProt P41970 1-407)
# T6 sequence: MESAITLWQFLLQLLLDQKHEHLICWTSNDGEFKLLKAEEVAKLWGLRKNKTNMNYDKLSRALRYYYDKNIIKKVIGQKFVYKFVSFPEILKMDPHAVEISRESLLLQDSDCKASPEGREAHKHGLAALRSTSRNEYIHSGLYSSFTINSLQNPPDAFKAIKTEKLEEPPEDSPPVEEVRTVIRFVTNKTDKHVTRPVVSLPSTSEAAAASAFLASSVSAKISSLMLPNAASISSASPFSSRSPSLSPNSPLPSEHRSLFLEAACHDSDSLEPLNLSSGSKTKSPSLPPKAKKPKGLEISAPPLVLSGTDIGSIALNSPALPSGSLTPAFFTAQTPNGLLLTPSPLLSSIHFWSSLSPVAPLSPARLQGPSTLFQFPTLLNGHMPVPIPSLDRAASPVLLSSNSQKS
# How it was run: as §1
# FEV = target: T7, FEV (Homo sapiens, UniProt Q99581 1-238)
# T7 sequence: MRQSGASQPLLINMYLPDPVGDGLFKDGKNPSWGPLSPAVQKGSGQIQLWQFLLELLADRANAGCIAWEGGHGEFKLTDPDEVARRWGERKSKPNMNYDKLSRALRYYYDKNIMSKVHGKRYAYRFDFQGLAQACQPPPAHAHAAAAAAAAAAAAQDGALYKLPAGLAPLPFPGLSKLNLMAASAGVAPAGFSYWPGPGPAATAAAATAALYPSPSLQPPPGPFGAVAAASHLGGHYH
# How it was run: as §1
# ETV5 = ETV5 (Homo sapiens, UniProt P41161 1-510)
# Chain of ETV5 (P41161 whole entry): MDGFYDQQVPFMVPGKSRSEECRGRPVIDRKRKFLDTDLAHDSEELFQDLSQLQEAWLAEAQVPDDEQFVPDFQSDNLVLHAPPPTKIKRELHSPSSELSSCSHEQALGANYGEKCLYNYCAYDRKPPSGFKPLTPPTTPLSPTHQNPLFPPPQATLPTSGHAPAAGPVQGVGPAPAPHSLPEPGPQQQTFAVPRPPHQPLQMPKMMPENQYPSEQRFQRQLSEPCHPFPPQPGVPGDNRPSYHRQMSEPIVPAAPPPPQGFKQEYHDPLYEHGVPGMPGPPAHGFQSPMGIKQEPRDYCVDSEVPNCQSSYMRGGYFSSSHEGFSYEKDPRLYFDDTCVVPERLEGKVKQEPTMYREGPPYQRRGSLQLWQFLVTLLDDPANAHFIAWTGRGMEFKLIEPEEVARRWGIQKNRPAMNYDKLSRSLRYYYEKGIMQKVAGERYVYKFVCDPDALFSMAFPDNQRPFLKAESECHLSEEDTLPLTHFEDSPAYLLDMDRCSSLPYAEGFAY
# How it was run: as §1
# SPIC = target: T8, SPIC (Homo sapiens, UniProt Q8N5J4 1-248)
# T8 sequence: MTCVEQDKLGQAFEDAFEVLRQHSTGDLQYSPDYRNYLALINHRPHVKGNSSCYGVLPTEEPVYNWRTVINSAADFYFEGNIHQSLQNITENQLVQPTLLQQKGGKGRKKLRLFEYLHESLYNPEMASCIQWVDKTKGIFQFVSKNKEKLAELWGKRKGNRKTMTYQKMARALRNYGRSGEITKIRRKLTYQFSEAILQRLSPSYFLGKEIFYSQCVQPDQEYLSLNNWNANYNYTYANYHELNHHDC
# How it was run: as §1
# ELF4 = ELF4 (Homo sapiens, UniProt Q99607 1-663)
# Chain of ELF4 (Q99607 whole entry): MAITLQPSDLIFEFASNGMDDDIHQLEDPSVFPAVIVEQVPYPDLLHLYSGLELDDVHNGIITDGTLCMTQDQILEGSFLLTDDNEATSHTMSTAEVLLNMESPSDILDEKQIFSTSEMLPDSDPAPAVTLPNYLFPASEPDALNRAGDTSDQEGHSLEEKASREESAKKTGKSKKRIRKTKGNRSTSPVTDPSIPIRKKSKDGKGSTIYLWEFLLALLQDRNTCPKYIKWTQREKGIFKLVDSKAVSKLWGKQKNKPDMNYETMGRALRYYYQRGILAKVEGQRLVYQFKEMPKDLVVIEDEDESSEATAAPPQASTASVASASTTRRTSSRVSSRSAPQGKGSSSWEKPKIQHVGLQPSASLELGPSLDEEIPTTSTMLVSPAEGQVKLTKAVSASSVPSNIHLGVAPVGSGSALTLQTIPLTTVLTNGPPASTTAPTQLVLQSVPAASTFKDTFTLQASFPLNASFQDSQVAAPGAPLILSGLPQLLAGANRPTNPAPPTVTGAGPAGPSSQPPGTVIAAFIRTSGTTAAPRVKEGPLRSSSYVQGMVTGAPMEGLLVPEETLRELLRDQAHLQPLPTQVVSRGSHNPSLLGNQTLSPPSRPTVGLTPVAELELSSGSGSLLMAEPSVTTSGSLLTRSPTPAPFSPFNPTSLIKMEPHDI
# How it was run: as §1
# ELK4 = target: T9, ELK4 (Homo sapiens, UniProt P28324-2 1-405)
# T9 sequence: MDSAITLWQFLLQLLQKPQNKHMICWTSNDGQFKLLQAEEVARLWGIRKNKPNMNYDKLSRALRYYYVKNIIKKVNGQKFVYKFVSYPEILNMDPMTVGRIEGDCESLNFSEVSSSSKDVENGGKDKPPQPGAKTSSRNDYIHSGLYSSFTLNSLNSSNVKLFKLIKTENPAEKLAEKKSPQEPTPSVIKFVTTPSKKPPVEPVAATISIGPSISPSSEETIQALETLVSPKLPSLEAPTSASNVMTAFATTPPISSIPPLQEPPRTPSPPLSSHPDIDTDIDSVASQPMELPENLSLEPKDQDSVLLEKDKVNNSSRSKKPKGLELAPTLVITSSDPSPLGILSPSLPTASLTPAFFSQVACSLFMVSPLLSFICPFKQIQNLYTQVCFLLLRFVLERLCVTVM
# How it was run: as §1
# ETV2 = target: T10, ETV2 (Homo sapiens, UniProt O00321 1-342)
# T10 sequence: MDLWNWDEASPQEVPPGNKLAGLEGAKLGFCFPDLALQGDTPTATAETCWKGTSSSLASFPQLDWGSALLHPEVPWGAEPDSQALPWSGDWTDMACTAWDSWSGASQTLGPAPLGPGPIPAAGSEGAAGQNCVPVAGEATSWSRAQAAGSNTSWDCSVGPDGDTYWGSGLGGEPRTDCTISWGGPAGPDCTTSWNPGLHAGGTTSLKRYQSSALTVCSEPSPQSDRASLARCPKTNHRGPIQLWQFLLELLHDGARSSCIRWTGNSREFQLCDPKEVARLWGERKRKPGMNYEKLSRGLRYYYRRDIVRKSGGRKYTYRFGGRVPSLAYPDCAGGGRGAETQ
# How it was run: as §1
# ELF3 = target: T11, ELF3 (Homo sapiens, UniProt P78545 1-371)
# T11 sequence: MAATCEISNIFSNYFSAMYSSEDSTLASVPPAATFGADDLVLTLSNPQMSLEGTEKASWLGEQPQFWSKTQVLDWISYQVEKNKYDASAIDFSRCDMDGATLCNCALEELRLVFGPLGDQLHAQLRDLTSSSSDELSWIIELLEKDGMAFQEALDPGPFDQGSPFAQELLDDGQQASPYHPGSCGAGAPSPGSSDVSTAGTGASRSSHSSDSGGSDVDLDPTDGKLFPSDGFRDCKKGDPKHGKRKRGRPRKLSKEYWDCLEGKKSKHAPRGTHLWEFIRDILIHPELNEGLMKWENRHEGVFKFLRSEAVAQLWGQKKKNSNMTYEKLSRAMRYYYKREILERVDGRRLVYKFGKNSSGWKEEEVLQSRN
# How it was run: as §1
# ETV1 = ETV1 (Homo sapiens, UniProt P50549 1-477)
# Chain of ETV1 (P50549 whole entry): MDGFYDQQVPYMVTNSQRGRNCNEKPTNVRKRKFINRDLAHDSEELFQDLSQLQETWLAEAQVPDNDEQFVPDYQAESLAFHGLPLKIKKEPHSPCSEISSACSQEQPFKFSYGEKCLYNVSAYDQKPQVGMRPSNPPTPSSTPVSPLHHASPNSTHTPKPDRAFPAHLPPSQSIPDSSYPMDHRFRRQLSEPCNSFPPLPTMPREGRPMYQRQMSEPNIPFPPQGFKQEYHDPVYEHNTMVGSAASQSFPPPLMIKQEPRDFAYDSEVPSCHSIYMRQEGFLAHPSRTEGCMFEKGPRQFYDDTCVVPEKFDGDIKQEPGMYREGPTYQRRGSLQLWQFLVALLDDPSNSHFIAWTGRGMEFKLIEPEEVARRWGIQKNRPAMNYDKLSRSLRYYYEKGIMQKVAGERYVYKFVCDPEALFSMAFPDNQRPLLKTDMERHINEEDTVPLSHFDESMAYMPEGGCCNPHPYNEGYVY
# How it was run: as §1
Sequence,binding signal (FLI1),binding signal (ELK1),binding signal (GABPA),binding signal (ERG),binding signal (ELF1),binding signal (EHF),binding signal (SPI1),binding signal (SPIB),binding signal (ELK3),binding signal (FEV),binding signal (ETV5),binding signal (SPIC),binding signal (ELF4),binding signal (ELK4),binding signal (ETV2),binding signal (ELF3),binding signal (ETV1)
ACCGGA,"2.87 fold enrichment (6-mer frequency, TF over GST control)","3.55 fold enrichment (6-mer frequency, TF over GST control)","2.66 fold enrichment (6-mer frequency, TF over GST control)","3.94 fold enrichment (6-mer frequency, TF over GST control)","2.87 fold enrichment (6-mer frequency, TF over GST control)","3.2 fold enrichment (6-mer frequency, TF over GST control)","3.17 fold enrichment (6-mer frequency, TF over GST control)","3.16 fold enrichment (6-mer frequency, TF over GST control)","3.55 fold enrichment (6-mer frequency, TF over GST control)","6.19 fold enrichment (6-mer frequency, TF over GST control)","3.33 fold enrichment (6-mer frequency, TF over GST control)","2.63 fold enrichment (6-mer frequency, TF over GST control)","2.78 fold enrichment (6-mer frequency, TF over GST control)","2.4 fold enrichment (6-mer frequency, TF over GST control)","3.02 fold enrichment (6-mer frequency, TF over GST control)","3.15 fold enrichment (6-mer frequency, TF over GST control)","3.45 fold enrichment (6-mer frequency, TF over GST control)"
GCGTCC,"1.26 fold enrichment (6-mer frequency, TF over GST control)","1.27 fold enrichment (6-mer frequency, TF over GST control)","1.27 fold enrichment (6-mer frequency, TF over GST control)","1.28 fold enrichment (6-mer frequency, TF over GST control)","1.26 fold enrichment (6-mer frequency, TF over GST control)","1.22 fold enrichment (6-mer frequency, TF over GST control)","1.23 fold enrichment (6-mer frequency, TF over GST control)","1.3 fold enrichment (6-mer frequency, TF over GST control)","1.29 fold enrichment (6-mer frequency, TF over GST control)","1.36 fold enrichment (6-mer frequency, TF over GST control)","1.16 fold enrichment (6-mer frequency, TF over GST control)","1.23 fold enrichment (6-mer frequency, TF over GST control)","1.2 fold enrichment (6-mer frequency, TF over GST control)","1.25 fold enrichment (6-mer frequency, TF over GST control)","1.08 fold enrichment (6-mer frequency, TF over GST control)","1.37 fold enrichment (6-mer frequency, TF over GST control)","1.26 fold enrichment (6-mer frequency, TF over GST control)"
